# Measured values: ChEMBL document CHEMBL3433997, “St. Jude Leishmania screening dataset” (2016)
# Key:
# Type in all cases: functional
# [1] = target: Solute carrier family 2, facilitated glucose transporter member 1 (Homo sapiens) (UniProt P11166); assay: ST_JUDE_LEISH: Cytotoxicity at 2uM final concentration against transgenic Leishmania Mexicana promastigotes LmGLUT1 that are glucose transport deficient and complemented with the human glucose transporter GLUT1. Activity is measured by DNA content using SYBR green in vitro
# Sequence of Solute carrier family 2, facilitated glucose transporter member 1 (Homo sapiens) (P11166 whole entry): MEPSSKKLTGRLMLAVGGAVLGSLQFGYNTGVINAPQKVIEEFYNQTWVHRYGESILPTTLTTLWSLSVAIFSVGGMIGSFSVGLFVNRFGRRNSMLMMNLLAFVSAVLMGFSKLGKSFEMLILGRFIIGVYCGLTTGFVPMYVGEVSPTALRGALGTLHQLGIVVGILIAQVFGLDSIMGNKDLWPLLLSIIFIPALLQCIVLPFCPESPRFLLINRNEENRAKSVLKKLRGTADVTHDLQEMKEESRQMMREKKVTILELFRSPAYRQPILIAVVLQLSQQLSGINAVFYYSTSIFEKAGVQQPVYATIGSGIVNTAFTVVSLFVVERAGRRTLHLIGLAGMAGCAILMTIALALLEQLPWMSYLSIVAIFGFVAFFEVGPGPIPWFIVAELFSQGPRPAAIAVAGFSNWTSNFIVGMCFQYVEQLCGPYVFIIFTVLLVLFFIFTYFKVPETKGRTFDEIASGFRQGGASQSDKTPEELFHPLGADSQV
# [2] = target: Hexose transporter 1 (Plasmodium falciparum) (UniProt O97467); assay: ST_JUDE_LEISH: Cytotoxicity at 2uM final concentration against transgenic Leishmania Mexicana promastigotes LmPfHT that are glucose transport deficient and complemented with the Plasmodium falciparum hexose transporter. Activity is measured by DNA content using SYBR green in vitro
# [3] = target: Glucose transporter (Leishmania mexicana) (UniProt O61059); assay: ST_JUDE_LEISH: Cytotoxicity at 2uM final concentration against transgenic Leishmania Mexicana promastigotes LmGT2 that are glucose transport deficient and complemented with the L. Mexicana glucose transporter 2. Activity is measured by DNA content using SYBR green in vitro
SMILES,inhibition [1],inhibition [2],inhibition [3]
CC(C)(Oc1c(C2CCN(CCCCNC(=O)c3ccc(-c4ccc(Cl)cc4)cc3)CC2)ccc2c1CCCC2)C(N)=O,-2.15%,-0.94%,-1.84%
CC1CCCN(Cc2cc(Cl)cc(Cl)c2O)C1 (stereo unspecified),-1.08%,-0.95%,-1.76%
C=CCOC(=O)N1CCC(CNCc2ccc(-c3cccc(-c4nc5cc(F)ccc5[nH]4)c3)cc2)C1 (stereo unspecified),1.77%,2.36%,3.88%
CCCCCn1c(Sc2ccc(C#N)c([N+](=O)[O-])c2)nnc1-c1ccccc1,8.41%,9.62%,4.33%
CCC(CCON1C(N)=NC(N)=NC1(C)C)c1ccc(Cl)c(Cl)c1 (stereo unspecified),3.2%,3.06%,3.3%
O=C(Nc1ccc(OC2CCN(Cc3ccccc3)CC2)c(Cl)c1)c1ccco1,8.6%,10.1%,8.63%
CC(C)c1cn2c3c(cc(C(=O)N[C@@H](Cc4ccccc4)[C@H](O)CNC4CCOCC4)cc13)N(C)S(=O)(=O)CC2,3.12%,2.83%,3.22%
COc1ccc2[nH]c(C)cc(=NN=Cc3ccccc3F)c2c1,-0.29%,2.87%,-2.38%
O=C(Nc1ccc(F)cc1)NC1CCN(CCCCCNC(=O)C2CC2c2ccc(Cl)c(Cl)c2)CC1 (stereo unspecified),1.84%,1.54%,2.31%
CCN(CC)CCNc1ccnc2[nH]c3ccc([N+](=O)[O-])cc3c12,3.68%,3.92%,3.99%
COc1ccc(-c2nc(NC(=O)CS(=O)(=O)c3ccc(F)cc3)sc2C)cc1,8.03%,4.52%,2.47%
Cc1ccc(C)c(CN2CCC(CNC(=O)c3cc4ccc5cccnc5c4[nH]3)CC2)c1,0.51%,-0.66%,-0.23%
